Records with an inconclusive call do not appear. Entries that show only a call come without a potency. Active and inactive are the calls of the source. Calls come from the whole dose curve; as a rule, active = well fitted inhibition curve with a large enough effect; inconclusive = small, poorly fitted or top-dose-only effect; inactive = flat fitted curve, though single readings scatter. Peptide text beside a SMILES is read from it.
Test system: SC27B
Test: qHTS profiling for inhibitors of Plasmodium falciparum proliferation (AID 504749); note: nearly all actives have a fitted effect of over 60% in size
Settings: P. falciparum in erythrocytes, SYBR Green DNA, 72 h; series mostly up to 28.7 µM
How it was run: (§1)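 Infected RBCs, 0.3% parasitemia/2.5% Hct final; cpd 72 h, 37 C, 5% CO2; lysis buffer with saponin/triton/SYBR Green I, o/n RT dark; FI 485/535; norm. to artemisinin (0.29 uM) and DMSO.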
Potency is the fitted concentration of half-maximal effect.

Compound | Potency
Cc1cc2cc3c(C)cc(=O)oc3c(C)c2o1 | inactive
COc1ccc2cc([C@H](C)C(=O)O)ccc2c1 | inactive
Cc1ccc(C)c(OCCCC(C)(C)C(=O)O)c1 | inactive
CS(=O)(=O)OCCCCOS(C)(=O)=O | inactive
CCC1=C(C)CN(C(=O)NCCc2ccc(S(=O)(=O)NC(=O)NC3CCC(C)CC3)cc2)C1=O (stereo not given) | inactive
O=C(O)CCNC(=O)c1ccc(N=Nc2ccc(O)c(C(=O)O)c2)cc1 | inactive
Cc1c(C(=O)NN2CCCCC2)nn(-c2ccc(Cl)cc2Cl)c1-c1ccc(Cl)cc1 | 10 µM (active)
Cn1c(NCCN(CCO)CCCc2ccc([N+](=O)[O-])cc2)cc(=O)n(C)c1=O | inactive
CCN(CCO)CCCC(C)Nc1ccnc2cc(Cl)ccc12 (stereo not given) | inactive
CN(C)C(=O)COC(=O)Cc1ccc(OC(=O)c2ccc(N=C(N)N)cc2)cc1 | inactive
COC1=C(OC)C(=O)C(CCCCCCCCCCO)=C(C)C1=O | inactive
COC(=O)[C@H](Cc1ccccc1)NC(=O)[C@@H](N)CC(=O)O (H-Asp-Phe-OMe) | inactive
CC1(C)CCC(C)(C)c2cc(NC(=O)c3ccc(C(=O)O)cc3)ccc21 | inactive
COC(=O)C1=C(C)NC(C)=C(C(=O)OCCCN2CCC(c3ccccc3)(c3ccccc3)CC2)C1c1cccc([N+](=O)[O-])c1 (stereo not given) | 3.55 µM (active)
O=C(NC(Cc1cc(=O)[nH]c2ccccc12)C(=O)O)c1ccc(Cl)cc1 (stereo not given) | inactive
CN(c1nccc(=O)[nH]1)C1CCN(c2nc3ccccc3n2Cc2ccc(F)cc2)CC1 | inactive
Cc1cc2c(s1)Nc1ccccc1N=C2N1CCN(C)CC1 | inactive
Cc1ncc([N+](=O)[O-])n1CC(C)O (stereo not given) | inactive
CNC[C@H](O)c1ccc(O)c(O)c1 | inactive
Clc1ccc(C(Cn2ccnc2)OCc2ccsc2Cl)c(Cl)c1 (stereo not given) | 2 µM (active)

Test system: TAB109
Test: as above
Settings: P. falciparum in erythrocytes, SYBR Green DNA, 72 h; series mostly up to 28.7 µM
How it was run: as §1

Compound | Potency
Cc1cc2cc3c(C)cc(=O)oc3c(C)c2o1 | inactive
COc1ccc2cc([C@H](C)C(=O)O)ccc2c1 | inactive
Cc1ccc(C)c(OCCCC(C)(C)C(=O)O)c1 | inactive
CS(=O)(=O)OCCCCOS(C)(=O)=O | inactive
CC1=C(C)C(=O)C(C(CCCCCC(=O)O)c2ccccc2)=C(C)C1=O (stereo not given) | inactive
CCC1=C(C)CN(C(=O)NCCc2ccc(S(=O)(=O)NC(=O)NC3CCC(C)CC3)cc2)C1=O (stereo not given) | inactive
O=C(O)CCNC(=O)c1ccc(N=Nc2ccc(O)c(C(=O)O)c2)cc1 | inactive
Cn1c(NCCN(CCO)CCCc2ccc([N+](=O)[O-])cc2)cc(=O)n(C)c1=O | inactive
CCN(CCO)CCCC(C)Nc1ccnc2cc(Cl)ccc12 (stereo not given) | inactive
CN(C)C(=O)COC(=O)Cc1ccc(OC(=O)c2ccc(N=C(N)N)cc2)cc1 | inactive
COC1=C(OC)C(=O)C(CCCCCCCCCCO)=C(C)C1=O | inactive
COC(=O)[C@H](Cc1ccccc1)NC(=O)[C@@H](N)CC(=O)O (H-Asp-Phe-OMe) | inactive
CC1(C)CCC(C)(C)c2cc(NC(=O)c3ccc(C(=O)O)cc3)ccc21 | inactive
COC(=O)C1=C(C)NC(C)=C(C(=O)OCCCN2CCC(c3ccccc3)(c3ccccc3)CC2)C1c1cccc([N+](=O)[O-])c1 (stereo not given) | 5.01 µM (active)
O=C(NC(Cc1cc(=O)[nH]c2ccccc12)C(=O)O)c1ccc(Cl)cc1 (stereo not given) | inactive
Cc1cc2c(s1)Nc1ccccc1N=C2N1CCN(C)CC1 | inactive
Cc1ncc([N+](=O)[O-])n1CC(C)O (stereo not given) | inactive
CNC[C@H](O)c1ccc(O)c(O)c1 | inactive
Clc1ccc(C(Cn2ccnc2)OCc2ccsc2Cl)c(Cl)c1 (stereo not given) | 5.01 µM (active)

Test system: TAB113
Test: as above
Settings: P. falciparum in erythrocytes, SYBR Green DNA, 72 h; series mostly up to 28.7 µM
How it was run: as §1

Compound | Potency
Cc1cc2cc3c(C)cc(=O)oc3c(C)c2o1 | inactive
COc1ccc2cc([C@H](C)C(=O)O)ccc2c1 | inactive
Cc1ccc(C)c(OCCCC(C)(C)C(=O)O)c1 | inactive
CCC[C@@H]1C[C@@H](C(=O)N[C@@H]([C@H]2O[C@H](SC)[C@H](O)[C@@H](O)[C@H]2O)[C@@H](C)O)N(C)C1 | inactive
CS(=O)(=O)OCCCCOS(C)(=O)=O | inactive
CC1=C(C)C(=O)C(C(CCCCCC(=O)O)c2ccccc2)=C(C)C1=O (stereo not given) | inactive
CCC1=C(C)CN(C(=O)NCCc2ccc(S(=O)(=O)NC(=O)NC3CCC(C)CC3)cc2)C1=O (stereo not given) | inactive
O=C(O)CCNC(=O)c1ccc(N=Nc2ccc(O)c(C(=O)O)c2)cc1 | inactive
Cn1c(NCCN(CCO)CCCc2ccc([N+](=O)[O-])cc2)cc(=O)n(C)c1=O | inactive
CCN(CCO)CCCC(C)Nc1ccnc2cc(Cl)ccc12 (stereo not given) | inactive
CN(C)C(=O)COC(=O)Cc1ccc(OC(=O)c2ccc(N=C(N)N)cc2)cc1 | inactive
COC(=O)[C@H](Cc1ccccc1)NC(=O)[C@@H](N)CC(=O)O (H-Asp-Phe-OMe) | inactive
CC1(C)CCC(C)(C)c2cc(NC(=O)c3ccc(C(=O)O)cc3)ccc21 | inactive
COC(=O)C1=C(C)NC(C)=C(C(=O)OCCCN2CCC(c3ccccc3)(c3ccccc3)CC2)C1c1cccc([N+](=O)[O-])c1 (stereo not given) | 2.51 µM (active)
O=C(NC(Cc1cc(=O)[nH]c2ccccc12)C(=O)O)c1ccc(Cl)cc1 (stereo not given) | inactive
CN(c1nccc(=O)[nH]1)C1CCN(c2nc3ccccc3n2Cc2ccc(F)cc2)CC1 | inactive
Cc1cc2c(s1)Nc1ccccc1N=C2N1CCN(C)CC1 | inactive
Cc1cc(=O)oc2cc(O)ccc12 | 1 µM (active)
Cc1ncc([N+](=O)[O-])n1CC(C)O (stereo not given) | inactive
CNC[C@H](O)c1ccc(O)c(O)c1 | inactive
Clc1ccc(C(Cn2ccnc2)OCc2ccsc2Cl)c(Cl)c1 (stereo not given) | 4.47 µM (active)

— PubChem BioAssay (NCATS)
